This is an account of results in PubChem BioAssay (NCATS).

Each structure is given as a SMILES string. Results filed as inconclusive are left out. Activity calls are given as the source filed them. Calls follow the shape of the dose curve; as a rule, active = well fitted cell-killing curve with a large enough effect; inconclusive = small, poorly fitted or top-dose-only effect, or effect the other way; inactive = no such curve, though single readings can be large or run the other way.
Potency is read from the fitted curve at half-maximal effect.

A short description of this assay: Quantitative High-Throughput drug screen in 47 multiple myeloma cell lines against the NCATS MIPE library collection: MM1S_ATCC cell viability assay (AID 1918980). Also: nearly all actives have a fitted effect of over 45% in size. Conditions: MM1S myeloma viability, CellTiter-Glo ATP luminescence, 48 h; series mostly up to 45.8 µM. From the text: PI: Beverly A. Mock Ph.D.
Laboratory of Cancer Biology and Genetics,
Center for Cancer Research, National Cancer Institute,
National Institute of Health, Bethesda, Maryland
Drug resistance and disease progression are common in multiple myeloma (MM) patients, underscoring the need for new therapeutic combinations. […] We hypothesized that effective combinations would reduce MYC expression and enhance p16 activity. […] These preclinical data identify potentially useful drug combinations for evaluation in drug-resistant MM and reveal potential mechanisms of combined drug sensitivity.
Described herein is the primary MIPE qHTS used to cherrypick compounds. Validated compounds were then further tested for potential synergistic activiy.
[1] Peat TJ, Gaikwad SM, Dubois W, Gyabaah-Kessie N, Zhang S, Gorjifard S, Phyo Z, Andres M, Hughitt VK, Simpson RM, Miller MA, Girvin AT, Taylor A, Williams D, D'Antonio N, Zhang Y, Rajagopalan A, Flietner E, Wilson K, Zhang X, Shinn P, Klumpp-Thomas C, McKnight C, Itkin Z, Chen L, Kazandijian D, Zhang J, Michalowski AM, Simmons JK, Keats J, Thomas CJ, Mock BA. Drug combinations identified by high-throughput screening promote cell cycle transition and upregulate Smad pathways in myeloma. Cancer Lett. 2023 Aug 1;568:216284. doi: 10.1016/j.canlet.2023.216284. Epub 2023 Jun 24. PMID: 37356470; PMCID: PMC10408729.
SEQUENCE No. (e.g., 1, 2, 3, etc.); […] (e.g., Cells, Incubation, Reagent, etc.); VALUE and DESCRIPTION.
1; Cells; 5 uL; white, solid bottom 1536-well Greiner assay plate.
2; Compounds; 23 nL; Kalypsis pin tool (Wako USA) equipped with a 1536-well pin head to transfer to the assay plates.
3; Incubation; 48 hours; 37C incubation.
4; Reagent;5uL; CellTiter Glo (Promega).
5; Detector; 425V; Luminescence; Viewlux PerkinElmer.
NOTES (numbers refer to Sequence numbers above)
1. The cell-based screening methods employed in this study were like those previously published. Briefly, the corresponding myeloma cell lines were screened in 1,536-well plates with 500 cells, 5-uL per well for inhibition of cell viability (assessed by measuring ATP levels with CellTiterGlo).
2. NCATS MIPE 4.0 library of approved and investigational drugs were added using the Kalypsis pin tool. Wells treated with DMSO only for 100% viability and media only for 0% viability were used as controls.
3. The assay plates were covered and incubated for 48 hours in a 37C, 5% CO2 incubator with controlled humidity.
4. After 48 hours, CellTilter-GloTM luminescent substrate mix (Promega) reagent was added to the assay plate and plates we incubated for 5 min at room temperature.
5. Signal was measured as median relative luminescence units on a ViewLux (PerkinElmer) multiplate reader.
[1] Heske CM, Davis MI, Baumgart JT, Wilson K, Gormally MV, Chen L, Zhang X, Ceribelli M, Duveau DY, Guha R, Ferrer M, Arnaldez FI, Ji J, Tran HL, Zhang Y, Mendoza A, Helman LJ, Thomas CJ. Matrix Screen Identifies Synergistic Combination of PARP Inhibitors and Nicotinamide Phosphoribosyltransferase (NAMPT) Inhibitors in Ewing Sarcoma. Clin Cancer Res. 2017 Dec 1;23(23):7301-7311. doi: 10.1158/1078-0432.CCR-17-1121. Epub 2017 Sep 12. PMID: 28899971; PMCID: PMC6636827.
Regarding `O=C(Cc1ccc(-c2ccc(OCCN3CCOCC3)cc2)cn1)NCc1ccccc1`, the Potency is 132 nM (active). With `C[C@]12CC[C@H](O)CC1=CCC1C2CC[C@]2(C)C(n3cnc4ccccc43)=CCC12` (stereo not given in full) the entry was “inactive”; with `CN(C)CC(C)(C)CNc1nn2c(-c3ccccc3)nnc2cc1C1CCC1`, 166 nM (active).

Regarding `CC1COC2(CCN(c3nc(=O)c4cc(C(F)(F)F)cc([N+](=O)[O-])c4s3)CC2)O1` (stereo not given), the Potency entry is “inactive”. As to `CCS(=O)(=O)c1cccc(-c2cc(C(=O)NC3CCN(C)CC3)c(C)c3[nH]c4ncc(C)cc4c23)c1`, the Potency was 1660 nM (active). Next, `CC1(C)O[C@@H]2C[C@@H]3[C@H]4C[C@@H](F)C5=CC(=O)C=C[C@]5(C)[C@@]4(F)[C@@H](O)C[C@]3(C)[C@]2(C(=O)CO)O1`: 11.8 nM (active); `Cc1ccc(C(N)=O)cc1Nc1nccc(-c2cn(C(C)C)c3cnccc23)n1`: 7430 nM (active). With `CCC(=C(c1ccccc1)c1ccc(OCCN(C)C)cc1)c1ccccc1` the figure was 29600 nM (active); with `CCN(CC)CCNC(=O)c1ccc2nc(-c3ccccc3)c(-c3ccc(CN4CCC(n5c(=O)[nH]c6ccccc65)CC4)cc3)nc2c1`, 8330 nM (active); with `CN(C1CCc2c(c3ccccc3n2CC(=O)O)C1)S(=O)(=O)c1ccc(F)cc1` (stereo not given), 1480 nM (active). Turning to `NC(=O)c1c(OCc2c(F)cc(Br)cc2F)nsc1NC(=O)NCCCCN1CCCC1`, the Potency is 2960 nM (active). With `OCc1ccc(-c2ccc(-c3ccc(CO)s3)o2)s1` the figure was 6620 nM (active); with `COc1cc(-c2nn(C3CCC(N4CCN(C(C)=O)CC4)CC3)c3ncnc(N)c23)ccc1NC(=O)c1cc2ccccc2n1C` (stereo not given), 5900 nM (active). On to `CCn1cc(-c2ccnc3[nH]c(-c4cccc(CN(C)C)c4)cc23)c(-c2ccc(NC(=O)N(C)C)cc2)n1`, for which the Potency is 5260 nM (active).

Consider `CCC1=C[C@@H]2CN(C1)Cc1c([nH]c3ccccc13)[C@@](C(=O)OC)(c1cc3c(cc1OC)N(C)[C@@H]1[C@@](O)(C(=O)OC)[C@H](OC(C)=O)[C@]4(CC)C=CCN5CC[C@]31[C@@H]54)C2`, for which the Potency is 372 nM (active).

For `C[C@@H](Oc1cc(-c2cnn(C3CCNCC3)c2)cnc1N)c1c(Cl)ccc(F)c1Cl`, the Potency was 18700 nM (active).

With `CC(C)c1nn(-c2c(Cl)cccc2Cl)c2nc(Cc3ccc(OCCO)cc3)[nH]c(=O)c12`, the Potency was 41.8 nM (active). With `Cc1[nH]c2ccccc2c1CCNCc1ccc(C=CC(=O)NO)cc1` the figure was 74.3 nM (active); with `COC(=O)[C@]12CCC(C)(C)C[C@@H]1[C@@H]1C(=O)C=C3[C@@]4(C)C=C(C#N)C(=O)C(C)(C)[C@@H]4CC[C@@]3(C)[C@]1(C)CC2`, 418 nM (active); with `CC(=O)OCC(=O)[C@@]1(O)[C@H](C)C[C@H]2[C@@H]3C=C(C)C4=Cc5c(cnn5-c5ccccc5)C[C@]4(C)[C@@H]3[C@@H](O)C[C@@]21C`, 13.2 nM (active).

With `Cc1nc(N)ncc1-c1nc(N2CCOCC2)c2sc(C(C)(C)O)cc2n1`, the Potency was 743 nM (active). Next, `O=C(NCCS(=O)(=O)c1ccc(C(F)(F)F)cn1)c1ccc(Cl)cc1`: “inactive”; `Cc1ccc(NC(=O)C2(c3ccc4c(c3)OC(F)(F)O4)CC2)nc1-c1cccc(C(=O)O)c1`: 52.6 nM (active); `Cc1ccc(CN2CCNCC2)cc1NC(=O)CNc1ccc(F)c(F)c1`: 2640 nM (active). Regarding `Nc1ccc(S(=O)(=O)Nc2ncccn2)cc1`, the Potency entry is “inactive”. With `COC(=O)Nc1ccc(-c2nc(N3CCOCC3)c3cnn(C4CCN(Cc5cccnc5)CC4)c3n2)cc1`, the Potency was 118 nM (active). Next, `N#CCNC(=O)c1ccc(-c2ccnc(Nc3ccc(N4CCOCC4)cc3)n2)cc1`: 18700 nM (active); `CCN(CC)CCCCNc1ncc2cc(-c3cc(OC)cc(OC)c3)c(NC(=O)NC(C)(C)C)nc2n1`: 20900 nM (active). Next, `Cn1cncc1[C@@](N)(c1ccc(Cl)cc1)c1ccc2c(c1)c(-c1cccc(Cl)c1)cc(=O)n2C`: 6620 nM (active); `C[C@@H]1CN(CC(=O)Nc2ccc3c(c2)Cc2cccc(-c4cc(=O)cc(N5CCOCC5)o4)c2S3)C[C@H](C)O1`: 18700 nM (active); `CCOc1ccccc1OCCNC(C)Cc1ccc(OC)c(S(N)(=O)=O)c1` (stereo not given): “inactive”. As for `Cn1cc(-c2[nH]c3cc(NC(=O)[C@H](N)C4CCCCC4)cc4c3c2C=NNC4=O)cn1`, the Potency is 1180 nM (active). Take `Cc1cn(-c2cc(NC(=O)c3ccc(C)c(Nc4nccc(-c5cccnc5)n4)c3)cc(C(F)(F)F)c2)cn1`: the Potency entry was “inactive”. With `Nc1nc(Nc2ccc(S(N)(=O)=O)cc2)nn1C(=O)c1c(F)cccc1F`, the Potency was 7430 nM (active). With `COc1cc2c(NC3CCN(C(C)C)CC3)nc(C3CCCCC3)nc2cc1OCCCN1CCCC1` the figure was 4180 nM (active).

Consider `CS(=O)(=O)c1ccc(-c2cnc(N)c(C(=O)Nc3ccccc3)n2)cc1`, for which the Potency is 9350 nM (active). As for `CC1(C)OC2=C(C(=O)c3ccccc3C2=O)[C@H](NCc2ccccc2)[C@H]1O`, the Potency was 2090 nM (active). As for `CNC(=O)c1ccccc1Nc1nc(Nc2ccc(N3CCOCC3)cc2OC)ncc1Cl`, the Potency was 662 nM (active). On to `Cn1cc(-c2ccncc2)c(-c2ccc(OCc3ccc4ccccc4n3)cc2)n1`, for which the Potency is 14800 nM (active). For the compound `CCCCOc1c(C(=O)c2c(F)cc(C)cc2F)cnc2n[nH]cc12`, the Potency is 2090 nM (active).
